GLP-1R agonist: GLP-1 receptor (human) agonism; 0.007% of 380,000 active; P43220; HEK293 GLP-1R CRE-luciferase, luminescence, 4-6 h; cells express a hypersensitive GLP-1R form; Potency, µM (series often up to 45.6 µM), hits mostly activators
D3 antag: antagonists of human D3 dopamine receptor; D3R cells, DiscoveRx beta-arrestin luminescence, antagonist mode; stronger effect = lower value; max response, negative = inhibition, %; 2.5% of 360,000 active; AID 652054; in the data active means max response below about -50%; inconclusive means no clear call, values can overlap the other calls
Target sequence (P35462 whole entry, looked up): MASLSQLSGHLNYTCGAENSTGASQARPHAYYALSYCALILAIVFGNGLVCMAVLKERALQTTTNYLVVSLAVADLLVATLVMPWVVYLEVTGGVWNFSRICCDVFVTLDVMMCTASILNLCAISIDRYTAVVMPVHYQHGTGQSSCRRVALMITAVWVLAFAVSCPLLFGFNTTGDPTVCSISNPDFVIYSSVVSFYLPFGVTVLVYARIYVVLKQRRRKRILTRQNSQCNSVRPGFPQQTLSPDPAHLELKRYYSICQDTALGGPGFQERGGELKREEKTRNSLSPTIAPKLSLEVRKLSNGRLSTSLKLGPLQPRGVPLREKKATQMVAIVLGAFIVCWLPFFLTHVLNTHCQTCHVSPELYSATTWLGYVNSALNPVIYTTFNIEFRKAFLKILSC
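Cells expressing the human receptor were seeded at 1500 cells/well, incubated overnight at 37 degrees C in 5% CO2, then exposed to library compounds with dopamine controls for 90 minutes at 37 degrees C before luminescent detection.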
GLP-1R inv ag: inverse agonists of human GLP-1 receptor; AID 624417; P43220; HEK293 GLP-1R CRE-luciferase, luminescence, 24 h; GLP-1R form is constitutively active; Potency, µM (series often up to 38.3 µM), actives largely listed as inhibitors; 1.6% of 410,000 active; further: nearly all actives have a fitted effect of over 55% in size
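Cells are plated, allowed 12 hours at 37 deg C, then treated with compounds for 24 hr before luciferase detection reagent is added and luminescence is read after 12 min at room temperature. The HEK293 line carries constitutively active GLP-1R with a cAMP-responsive reporter.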
D3 ag: agonists of human D3 dopamine receptor; P35462; D3R DiscoveRx beta-arrestin cells, luminescence, 90 min; max activation, %; 0.58% of 410,000 active; AID 652048; in the data active means max activation above about 30%
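Agonist mode: compounds and dopamine controls were applied to plated cells for 90 min at 37 degrees C after an overnight attachment at 1500 cells/well. Luminescent read-out followed 30 - 60 minutes at room temperature with DiscoveRx detection reagent.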
Large screens that a line does not name were inactive. Rows were chosen to be rich in hits. Some 4.3% of all compounds tested hit in one or more screens of this group. Unless noted, the call rests on the fitted dose curve; in most records, active means well fitted curve in the direction sought with a large enough effect; inconclusive means small, poorly fitted or top-dose-only effect, or another doubt; inactive means no such curve, though single readings can be large; an effect the other way counts as inactive or inconclusive.

Cc1ccc(S(=O)(=O)NNC(=O)C2CCN(Cc3ccccc3)CC2)cc1	D3 antag -63
Cc1ccc2c(c1)c1c(c(=O)n(Cc3ccccc3)c(=O)n1CC(=O)Nc1ccccc1C)n2C	none (no result: D3 antag)
Cc1cc2c(n1-c1ccc(C(=O)NCCc3ccccc3)cc1)CCC(C)C2 (stereo not given)	none (no result: GLP-1R agonist, D3 antag)
O=C(Nc1nc2c(s1)CCCC2)c1ccc(S(=O)(=O)N2CCCc3ccccc32)cc1	GLP-1R inv ag 3.98µM
CC(NCc1cccc(OCc2ccccc2)c1)C(O)c1ccccc1 (stereo not given)	GLP-1R inv ag 8.9µM
O=C(NCc1ccco1)c1c2c(nc3ccccc13)CCC2	D3 antag -59
COc1cc(OC)cc(-c2ncc3ccccn23)c1	GLP-1R agonist inconclusive, D3 antag -58
COc1ccc(Nc2ncnc3sccc23)c(OC)c1	none
Cc1cccc(C)c1NC(=O)Cn1c(=O)n(Cc2ccccc2)c(=O)c2c(C)c(C(=O)N(C)C)sc21	none (no result: GLP-1R agonist, D3 antag)
CCn1cc2c(n1)-c1c(oc(C(=O)Nc3cccc(C(F)(F)F)c3)c1C)CC2	none (no result: GLP-1R agonist, D3 antag)
COc1ccc(-c2c(C)nn3c(C(F)(F)F)cc(-c4ccccc4)nc23)cc1	none (no result: GLP-1R agonist, D3 antag)
O=C(Nc1cc(-c2nc3ccccc3o2)ccc1Cl)c1ccc(Br)o1	none (no result: GLP-1R agonist, D3 antag)
CCCCCC(=O)N1C[C@@H](O)[C@H](n2cc(-c3ccc(F)cc3)nn2)C[C@@H]1c1ccc(Cl)cc1	GLP-1R inv ag inconclusive
CCOC(=O)N1CCC(NCCNC(=O)c2ccccc2)CC1	D3 antag -73
Cc1ccc(CNC(=O)Nc2nnc([C@@H]3C[C@H](O)[C@@H](CO)O3)s2)cc1	D3 antag -63
COc1ccc(Cn2cc(C(=O)O)c(=O)c3ccccc32)cc1	none
Cc1nc(N2CCN(Cc3ccc4c(c3)OCO4)CC2)nc2c1C(=O)CC(c1ccco1)C2 (stereo not given)	D3 antag -72.5
CSc1ccc(NC(=O)NCCN2CCc3ccccc3C2)cc1	D3 antag -61.1
O=C(NCCN1CCOCC1)c1cccs1	none
COc1ccc(/C=N/NC(=O)c2cc(C)oc2C)cc1OCc1ccccc1	GLP-1R inv ag inconclusive
O=C(NC(NC(=S)Nc1ccccc1C(=O)O)C(Cl)(Cl)Cl)c1cccc([N+](=O)[O-])c1 (stereo not given)	D3 antag -79
CC(=O)NC(=S)Nc1ccc(NC(=S)NC(=O)/C=C/c2ccco2)cc1	none
NCC(O)COCCC12CC3CC(CC(C3)C1)C2 (stereo not given)	GLP-1R inv ag inconclusive
O=C(CO)[C@@H](O)[C@H](O)[C@H](O)CO	none (no result: GLP-1R agonist, D3 antag, GLP-1R inv ag)
CCCCCn1c(NCc2ccc(OC)cc2)nc2ccccc21	GLP-1R inv ag inconclusive (no result: GLP-1R agonist, D3 antag)
Cc1ccc(C(=O)Nc2ccccc2)cc1S(=O)(=O)Nc1ccccc1	none (no result: GLP-1R agonist, D3 antag)
CCN1CC(CN(C)Cc2nc(COc3ccccc3)no2)CC1=O (stereo not given)	none
Cc1ccc2ccc(C(Nc3ccccc3)c3ccccc3)c(O)c2n1 (stereo not given)	D3 antag inconclusive, GLP-1R inv ag 6.31µM (no result: GLP-1R agonist)
CCN(CC)C(=O)c1sc2c(c1C)c(=O)n(-c1ccc(C)c(C)c1)c(=O)n2CC(=O)Nc1ccc(OC)cc1OC	none (no result: GLP-1R agonist, D3 antag)
Cc1ccccc1NC(=O)c1c(F)c(F)c(F)c(F)c1F	none
COc1ccc(-n2nc(C(=O)Nc3ccccc3OC)c3c4ccccc4n(C)c3c2=O)cc1Cl	none (no result: GLP-1R agonist, D3 antag)
Cn1ccnc1C1CCCCN1Cc1nc(-c2ccc3c(c2)OCO3)no1 (stereo not given)	none
Cc1ccccc1NS(=O)(=O)c1ccc2[nH]cc(C(=O)NC3CCCCC3)c(=O)c2c1	GLP-1R inv ag 10µM (no result: GLP-1R agonist, D3 antag)
OC(CNCCc1ccc(Cl)cc1)COc1ccc2ccccc2c1 (stereo not given)	GLP-1R inv ag inconclusive
O=C(c1ccc2ccccc2c1)N1CCN(S(=O)(=O)/C=C/c2ccccc2)CC1	GLP-1R inv ag inconclusive
Cc1cccc(NC(c2nnc(-c3ccccc3)o2)c2ccc(F)cc2Cl)c1C (stereo not given)	none (no result: GLP-1R agonist, D3 antag)
COc1cccc(NC(=O)CCN2CCN(CCO)CC2)c1	none (no result: GLP-1R agonist, D3 antag)
CCOC(=O)c1ccc2[nH]c3c(c2c1)CCCC3O (stereo not given)	none
COc1ccc(C(CCNCc2ccc(N(C)C)cc2)c2ccccc2OC)cc1 (stereo not given)	D3 antag -55, GLP-1R inv ag 10µM
O=C(O)c1cccc(N2C(=O)C=CC2=O)c1	none
CC1=CC2=NC(=O)/C(=C\c3cccn3CCOc3cccc(C)c3)C(=N)N2O1	GLP-1R inv ag 10µM
O=C(CCCN1CCC(n2c(=S)[nH]c3ccccc32)CC1)c1ccc(F)cc1	none (no result: GLP-1R agonist, D3 antag, GLP-1R inv ag)
CCOC(=O)C1CCN(C(=O)C2CCN(C3=NS(=O)(=O)C(c4ccc(C)c(C)c4)=C3C)CC2)CC1	none (no result: GLP-1R agonist, D3 antag)
Brc1ccccc1OCCCN1CCCCCC1	D3 antag -82, GLP-1R inv ag inconclusive
O=c1c2ccccc2nc2n1CC/C2=C/N1CCN(c2cccc(C(F)(F)F)c2)CC1	D3 antag -91
S=C(Nc1ccc(Nc2ccccc2)cc1)Nc1ccccn1	D3 antag -67.0, GLP-1R inv ag 2.24µM
CNC(C)[C@@H]1CC[C@@H](N)[C@@H](O[C@H]2[C@H](O)[C@@H](O[C@H]3OC[C@](C)(O)[C@H](NC)[C@H]3O)[C@H](N)C[C@@H]2N)O1 (stereo not given in full)	none (no result: GLP-1R agonist, D3 antag, GLP-1R inv ag)
COc1ccc(C2=NS(=O)(=O)N(C)C(C(=O)Nc3ccc4c(c3)OCO4)=C2)cc1	D3 antag -103, GLP-1R inv ag inconclusive
Cc1ccc(N2C(=O)C(CN(C)C)C2c2ccccc2)cc1 (stereo not given)	GLP-1R inv ag 11µM
Cc1ccc(Nc2nnns2)cc1	none
COc1ccc(CO[C@@H]2O[C@H](CO)[C@@H](O)[C@H](O)[C@H]2NC(C)=O)cc1OC	D3 antag -52
CCc1ccc(NCc2cc3cc4c(cc3n(CC(=O)Nc3ccccc3OC)c2=O)OCCO4)cc1	none (no result: D3 antag)
CN1CC[C@]2(CCN3CCc4c(oc5ccccc45)[C@@H]3C2)N(C)C1=O	D3 antag -57.9
COc1cc(OC)cc(-c2c(-c3ccc(F)cc3)c3cc(-c4cccc5[nH]ccc45)ccc3n2C)c1	GLP-1R inv ag 5.62µM
COc1ccc(N(C)S(=O)(=O)c2cccc3cccnc23)c(OC)c1	D3 ag 31
COc1cc2ccccc2ccc1=NO	GLP-1R inv ag 2.5µM
CCC[C@@H](CN1CCC[C@H]1CN1C(N)=NC[C@H]1CC(C)C)N1C[C@@H](Cc2ccccc2)N(CCc2ccc(Cl)c(Cl)c2)C1=N	none
CCOc1ccccc1-c1c2cc(O)c(=O)cc-2oc2cc(O)c(O)cc12	D3 antag -58.3, GLP-1R inv ag inconclusive
COc1ccc(C2=C(N3CCN(c4cccc(C)c4)C(C)C3)c3ccccc3C2=O)cc1 (stereo not given)	GLP-1R inv ag inconclusive (no result: GLP-1R agonist, D3 antag)
CC(NCC(O)COCCC12CC3CC(CC(C3)C1)C2)c1ccccc1 (stereo not given)	GLP-1R inv ag 11.2µM
